Reference: the supplement of paper PMC10849652
About 7,900 targets were measured; listed, in parts, are those with a hit and a random draw of the rest. About 0.6% of all pairs of compound and target were hits.

Tests used:
Assay in all cases: log2 fold change, soluble protein after heating vs DMSO (PISA); higher = thermal stabilisation; K562 cells, 10 uM, 30 min; active = over 0.2 and 3.5 SD of the protein, either way, in both replicates (recomputed)
saracatinib = compound: CN1CCN(CCOc2cc(OC3CCOCC3)c3c(Nc4c(Cl)ccc5c4OCO5)ncnc3c2)CC1 [saracatinib]
Procedure, shortened: (§1)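 Aliquots of K562 cells (2×10^6 cells/mL) treated with 10 μM compound for 30 min were heated for 3 min over 48°C-58°C. After pooling and extraction in PBS with 0.5% NP-40 at 4°C, soluble protein from a 21,000xg, 90 min spin was quantified by TMTpro 16plex LC-MS/MS with channel sums equalised. Thermal stability is expressed against control samples, from duplicates, as a log2 fold change.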

sotrastaurin = compound: CN1CCN(c2nc(C3=C(c4c[nH]c5ccccc45)C(=O)NC3=O)c3ccccc3n2)CC1 [sotrastaurin]
Procedure, shortened: as §1

alvocidib = compound: CN1CC[C@H](c2c(O)cc(O)c3c(=O)cc(-c4ccccc4Cl)oc23)[C@H](O)C1 [alvocidib]
Procedure, shortened: as §1

Tubastatin A = compound: CN1CCc2c(c3ccccc3n2Cc2ccc(C(=O)NO)cc2)C1 [Tubastatin A]
Procedure, shortened: as §1

[1] = compound: CNC(=O)C1=CC=CC=C1NC2=NC(=NC=C2Cl)NC3=C(C=C(C=C3)N4CCOCC4)OC
Procedure, shortened: as §1

defactinib = compound: CNC(=O)c1ccc(Nc2ncc(C(F)(F)F)c(NCc3nccnc3N(C)S(C)(=O)=O)n2)cc1 [defactinib]
Procedure, shortened: as §1

rucaparib = compound: CNCc1ccc(-c2[nH]c3cc(F)cc4c3c2CCNC4=O)cc1 [rucaparib]
Procedure, shortened: as §1

[2] = compound: CNc1nc(-c2ccc3c(N)n[nH]c3c2)cc(N2C[C@@H](C(=O)NC3CCCCC3)CC[C@H]2C)n1
Procedure, shortened: as §1

encorafenib = compound: COC(=O)N[C@@H](C)CNc1nccc(-c2cn(C(C)C)nc2-c2cc(Cl)cc(NS(C)(=O)=O)c2F)n1 [encorafenib]
Procedure, shortened: as §1

[3] = compound: COC(=O)[C@H](CCSC)NC(=O)C1=C(C=C(C=C1)NC[C@H](CS)N)C2=CC=CC=C2
Procedure, shortened: as §1

[4] = compound: COC1=CC=C(C=C1)CN2C=CC3=C2C=C(C=C3)C(=O)NO
Procedure, shortened: as §1

filanesib = compound: CON(C)C(=O)N1N=C(c2cc(F)ccc2F)S[C@@]1(CCCN)c1ccccc1 [filanesib]
Procedure, shortened: as §1

zotarolimus = compound: CO[C@H]1C[C@@H]2CC[C@@H](C)[C@@](O)(O2)C(=O)C(=O)N2CCCC[C@H]2C(=O)O[C@H]([C@H](C)C[C@@H]2CC[C@H](n3cnnn3)[C@H](OC)C2)CC(=O)[C@H](C)/C=C(\C)[C@@H](O)[C@@H](OC)C(=O)[C@H](C)C[C@H](C)/C=C/C=C/C=C/1C [zotarolimus]
Procedure, shortened: as §1

idasanutlin = compound: COc1cc(C(=O)O)ccc1NC(=O)[C@@H]1N[C@@H](CC(C)(C)C)[C@](C#N)(c2ccc(Cl)cc2F)[C@H]1c1cccc(Cl)c1F [idasanutlin]
Procedure, shortened: as §1

alisertib = compound: COc1cc(Nc2ncc3c(n2)-c2ccc(Cl)cc2C(c2c(F)cccc2OC)=NC3)ccc1C(=O)O [alisertib]
Procedure, shortened: as §1

[5] = compound: COc1cc2nc(-c3cc(F)ccc3O)nc(N[C@@H]3CNC[C@H]3C(C)(C)O)c2cc1OC
Procedure, shortened: as §1

gefitinib = compound: COc1cc2ncnc(Nc3ccc(F)c(Cl)c3)c2cc1OCCCN1CCOCC1 [gefitinib]
Procedure, shortened: as §1

[6] = compound: COc1cccc2cc(-c3nc([C@H]4CC[C@H](C(=O)O)CC4)n4ncnc(N)c34)[nH]c12
Procedure, shortened: as §1

lapatinib = compound: CS(=O)(=O)CCNCc1ccc(-c2ccc3ncnc(Nc4ccc(OCc5cccc(F)c5)c(Cl)c4)c3c2)o1 [lapatinib]
Procedure, shortened: as §1

pictilisib = compound: CS(=O)(=O)N1CCN(Cc2cc3nc(-c4cccc5[nH]ncc45)nc(N4CCOCC4)c3s2)CC1 [pictilisib]
Procedure, shortened: as §1

Measured: log2 fold change

STEAP3 isoform 2 (UniProt Q658P3)
Chain of UniProt Q658P3 (Q658P3 whole entry, looked up): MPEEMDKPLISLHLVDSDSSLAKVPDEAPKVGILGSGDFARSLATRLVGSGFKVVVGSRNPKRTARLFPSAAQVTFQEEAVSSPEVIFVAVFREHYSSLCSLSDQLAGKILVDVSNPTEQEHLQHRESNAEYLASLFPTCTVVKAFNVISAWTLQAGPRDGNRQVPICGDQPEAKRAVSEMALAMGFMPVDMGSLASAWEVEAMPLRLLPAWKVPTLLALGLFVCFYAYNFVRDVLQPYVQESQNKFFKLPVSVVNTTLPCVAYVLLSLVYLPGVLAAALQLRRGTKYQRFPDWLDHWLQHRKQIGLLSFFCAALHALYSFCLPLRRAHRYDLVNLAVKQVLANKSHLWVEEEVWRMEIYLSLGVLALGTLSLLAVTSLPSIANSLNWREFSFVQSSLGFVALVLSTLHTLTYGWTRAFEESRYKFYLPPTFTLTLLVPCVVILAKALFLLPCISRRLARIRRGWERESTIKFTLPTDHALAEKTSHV
inactive: saracatinib -0.02 | sotrastaurin -0.027 | alvocidib -0.059 | Tubastatin A -0.027 | [1] -0.025 | defactinib -0.067 | rucaparib 0.055 | [2] -0.024 | encorafenib 0.012 | [3] 0.006 | [4] -0.028 | filanesib -0.014 | zotarolimus -0.06 | idasanutlin -0.11 | alisertib -0.028 | [5] 0.035 | gefitinib -0.01 | [6] 0.025 | lapatinib 0.013
active: pictilisib 0.227

SUN2 (UniProt Q9UH99)
Chain of UniProt Q9UH99 (Q9UH99 whole entry, looked up): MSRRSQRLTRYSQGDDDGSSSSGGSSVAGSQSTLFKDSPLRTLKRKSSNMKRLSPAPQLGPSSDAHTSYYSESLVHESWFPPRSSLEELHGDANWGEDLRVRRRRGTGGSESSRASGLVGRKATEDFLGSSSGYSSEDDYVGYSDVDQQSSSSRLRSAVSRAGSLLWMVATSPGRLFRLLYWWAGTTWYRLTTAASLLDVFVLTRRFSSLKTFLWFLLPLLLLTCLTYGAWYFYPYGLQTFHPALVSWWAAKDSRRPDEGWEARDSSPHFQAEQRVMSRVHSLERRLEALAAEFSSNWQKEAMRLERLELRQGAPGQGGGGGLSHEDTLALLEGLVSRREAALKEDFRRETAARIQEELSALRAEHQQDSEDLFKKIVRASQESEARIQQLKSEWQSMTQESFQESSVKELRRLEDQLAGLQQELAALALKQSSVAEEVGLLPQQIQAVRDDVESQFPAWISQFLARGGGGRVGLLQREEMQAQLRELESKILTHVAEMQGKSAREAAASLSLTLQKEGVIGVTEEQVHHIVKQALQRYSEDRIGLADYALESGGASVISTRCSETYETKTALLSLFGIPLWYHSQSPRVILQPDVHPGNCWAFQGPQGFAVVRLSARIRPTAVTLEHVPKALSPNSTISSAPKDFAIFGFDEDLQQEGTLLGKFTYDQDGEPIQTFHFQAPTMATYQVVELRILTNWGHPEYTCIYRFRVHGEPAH
inactive: saracatinib -0.029 | sotrastaurin -0.09 | alvocidib 0.015 | Tubastatin A 0.053 | [1] -0.068 | defactinib -0.05 | rucaparib 0.03 | [2] -0.066 | encorafenib 0.067 | [3] 0.023 | [4] 0.028 | filanesib 0.013 | zotarolimus 0.017 | idasanutlin 0.077 | alisertib -0.044 | [5] -0.194 | gefitinib -0.078 | [6] -0.007 | lapatinib 0.066 | pictilisib 0.071

SRP68 (UniProt Q9UHB9)
Chain of UniProt Q9UHB9 (Q9UHB9 whole entry, looked up): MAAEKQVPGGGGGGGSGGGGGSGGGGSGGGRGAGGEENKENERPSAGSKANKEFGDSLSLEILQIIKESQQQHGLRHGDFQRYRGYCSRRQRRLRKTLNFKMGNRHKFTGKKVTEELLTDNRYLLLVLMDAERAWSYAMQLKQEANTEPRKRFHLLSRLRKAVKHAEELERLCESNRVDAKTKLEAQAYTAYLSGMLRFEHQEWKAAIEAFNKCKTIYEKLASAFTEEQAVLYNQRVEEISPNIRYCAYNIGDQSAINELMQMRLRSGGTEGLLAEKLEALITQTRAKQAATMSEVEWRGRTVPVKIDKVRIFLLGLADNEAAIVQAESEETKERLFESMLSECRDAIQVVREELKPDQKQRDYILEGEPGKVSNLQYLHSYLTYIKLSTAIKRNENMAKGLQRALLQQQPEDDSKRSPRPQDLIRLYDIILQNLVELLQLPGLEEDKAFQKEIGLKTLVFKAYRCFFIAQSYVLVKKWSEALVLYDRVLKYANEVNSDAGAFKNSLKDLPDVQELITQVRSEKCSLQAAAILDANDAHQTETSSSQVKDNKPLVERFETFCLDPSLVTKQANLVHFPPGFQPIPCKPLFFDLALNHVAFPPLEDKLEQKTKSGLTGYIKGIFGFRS
inactive: saracatinib -0.033 | sotrastaurin -0.179 | alvocidib 0.044 | Tubastatin A 0.085 | [1] -0.002 | defactinib -0.019 | rucaparib 0.152 | [2] 0.049 | encorafenib 0.14 | [3] -0.073 | [4] 0.024 | filanesib 0.066 | zotarolimus 0.043 | idasanutlin -0.036 | alisertib -0.029 | [5] 0.016 | gefitinib 0.008 | [6] -0.126 | lapatinib -0.011 | pictilisib -0.054

SURF1 (UniProt Q15526)
Chain of UniProt Q15526 (Q15526 whole entry, looked up): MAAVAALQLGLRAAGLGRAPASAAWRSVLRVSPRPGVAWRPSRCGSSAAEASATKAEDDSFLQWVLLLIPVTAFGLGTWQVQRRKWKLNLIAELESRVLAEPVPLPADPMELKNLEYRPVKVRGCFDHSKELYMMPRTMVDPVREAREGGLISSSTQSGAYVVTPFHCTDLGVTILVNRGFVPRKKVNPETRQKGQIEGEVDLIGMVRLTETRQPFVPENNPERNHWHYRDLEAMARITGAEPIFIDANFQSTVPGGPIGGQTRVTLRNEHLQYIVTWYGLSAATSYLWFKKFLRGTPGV
inactive: saracatinib 0.034 | sotrastaurin -0.084 | alvocidib -0.078 | Tubastatin A -0.03 | [1] 0.026 | defactinib -0.012 | rucaparib -0.083 | [2] -0.092 | encorafenib 0.017 | [3] -0.105 | [4] 0.053 | filanesib -0.032 | zotarolimus -0.008 | idasanutlin 0.025 | alisertib -0.098 | [5] -0.004 | gefitinib -0.055 | [6] 0.083 | lapatinib 0.058 | pictilisib 0.051

SRI (UniProt P30626)
Chain of UniProt P30626 (P30626 whole entry, looked up): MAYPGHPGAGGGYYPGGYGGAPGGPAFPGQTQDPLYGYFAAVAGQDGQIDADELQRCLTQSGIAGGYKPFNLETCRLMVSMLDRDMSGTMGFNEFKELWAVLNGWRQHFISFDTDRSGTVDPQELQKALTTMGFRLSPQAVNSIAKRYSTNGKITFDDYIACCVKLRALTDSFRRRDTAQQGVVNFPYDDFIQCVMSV
inactive: saracatinib -0.034 | sotrastaurin -0.017 | alvocidib -0.062 | Tubastatin A 0.039 | [1] 0.034 | defactinib -0.108 | rucaparib -0.012 | [2] -0.021 | encorafenib -0.03 | [3] -0.022 | [4] -0.015 | filanesib 0.053 | zotarolimus 0.133 | idasanutlin -0.031 | alisertib -0.035 | [5] -0.109 | gefitinib 0.01 | [6] 0.023 | lapatinib 0.008 | pictilisib -0.04

SURF2 (UniProt Q15527)
Chain of UniProt Q15527 (Q15527 whole entry, looked up): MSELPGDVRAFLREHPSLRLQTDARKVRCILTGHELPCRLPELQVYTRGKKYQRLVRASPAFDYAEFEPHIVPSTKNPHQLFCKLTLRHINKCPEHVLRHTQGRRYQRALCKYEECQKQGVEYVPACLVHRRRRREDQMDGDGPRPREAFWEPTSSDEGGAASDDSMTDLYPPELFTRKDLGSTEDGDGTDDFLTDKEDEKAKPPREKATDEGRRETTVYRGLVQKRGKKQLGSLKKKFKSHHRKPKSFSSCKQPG
inactive: saracatinib 0.034 | sotrastaurin -0.02 | alvocidib 0 | Tubastatin A 0.066 | [1] -0.015 | defactinib -0.056 | rucaparib -0.055 | [2] -0.059 | encorafenib -0.037 | [3] -0.016 | [4] 0.038 | filanesib 0.014 | zotarolimus 0.055 | idasanutlin 0.054 | alisertib -0.133 | [5] 0.023 | gefitinib 0.028 | [6] -0.034 | lapatinib 0.006 | pictilisib -0.07

TAX1BP1 (UniProt Q86VP1)
Chain of UniProt Q86VP1 (Q86VP1 whole entry, looked up): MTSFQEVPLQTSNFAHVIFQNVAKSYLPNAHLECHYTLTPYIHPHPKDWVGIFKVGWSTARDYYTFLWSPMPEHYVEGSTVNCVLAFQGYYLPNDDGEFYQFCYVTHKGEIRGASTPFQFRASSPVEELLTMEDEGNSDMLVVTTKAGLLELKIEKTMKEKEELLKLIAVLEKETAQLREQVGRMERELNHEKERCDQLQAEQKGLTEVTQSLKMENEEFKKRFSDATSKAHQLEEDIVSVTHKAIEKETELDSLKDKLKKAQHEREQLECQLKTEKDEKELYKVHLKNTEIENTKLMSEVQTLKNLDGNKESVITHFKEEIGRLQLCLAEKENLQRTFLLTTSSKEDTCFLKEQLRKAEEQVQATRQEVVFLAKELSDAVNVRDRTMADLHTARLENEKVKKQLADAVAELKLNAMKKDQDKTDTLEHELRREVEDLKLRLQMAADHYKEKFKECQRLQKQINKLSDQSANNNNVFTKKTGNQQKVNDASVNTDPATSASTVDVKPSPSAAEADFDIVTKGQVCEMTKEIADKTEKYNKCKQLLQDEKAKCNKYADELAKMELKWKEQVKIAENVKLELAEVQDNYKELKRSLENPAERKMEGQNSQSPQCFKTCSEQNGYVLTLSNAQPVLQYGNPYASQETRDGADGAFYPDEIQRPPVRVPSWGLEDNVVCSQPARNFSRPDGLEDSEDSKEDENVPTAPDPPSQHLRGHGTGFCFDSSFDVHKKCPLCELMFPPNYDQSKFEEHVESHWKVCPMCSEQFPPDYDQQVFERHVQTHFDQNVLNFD
inactive: saracatinib 0.016 | sotrastaurin -0.057 | alvocidib -0.028 | Tubastatin A -0.01 | [1] -0.016 | defactinib -0.038 | rucaparib -0.003 | [2] -0.06 | encorafenib 0.025 | [3] 0.054 | [4] -0.03 | filanesib -0.043 | zotarolimus -0.009 | idasanutlin 0.069 | alisertib 0.007 | [5] -0.052 | gefitinib 0.001 | [6] 0.033 | lapatinib -0.012 | pictilisib 0.044

STARD7 (UniProt Q9NQZ5)
Chain of UniProt Q9NQZ5 (Q9NQZ5 whole entry, looked up): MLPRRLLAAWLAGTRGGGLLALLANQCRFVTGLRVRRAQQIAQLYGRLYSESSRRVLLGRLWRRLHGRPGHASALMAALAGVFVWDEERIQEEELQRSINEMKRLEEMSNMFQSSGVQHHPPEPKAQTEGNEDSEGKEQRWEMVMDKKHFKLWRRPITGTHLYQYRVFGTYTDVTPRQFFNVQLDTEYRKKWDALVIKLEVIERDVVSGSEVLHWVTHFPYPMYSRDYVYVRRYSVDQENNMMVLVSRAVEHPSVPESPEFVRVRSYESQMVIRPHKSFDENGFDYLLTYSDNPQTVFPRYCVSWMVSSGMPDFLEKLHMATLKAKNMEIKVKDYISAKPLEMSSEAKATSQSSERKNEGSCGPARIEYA
inactive: saracatinib -0.021 | sotrastaurin 0.041 | alvocidib -0.122 | Tubastatin A -0.005 | [1] -0.012 | defactinib -0.047 | rucaparib -0.009 | [2] -0.014 | encorafenib 0.03 | [3] -0.043 | [4] 0.006 | filanesib -0.094 | zotarolimus 0.006 | idasanutlin -0.063 | alisertib 0.027 | [5] -0.171 | gefitinib -0.035 | [6] 0.031 | lapatinib 0.003 | pictilisib 0.01

STOM (UniProt P27105)
inactive: saracatinib -0.015 | sotrastaurin 0.039 | alvocidib 0.169 | Tubastatin A 0.016 | [1] -0.019 | defactinib 0.068 | rucaparib 0.006 | [2] -0.03 | encorafenib 0.016 | [3] 0.002 | [4] 0.004 | filanesib -0.068 | zotarolimus -0.083 | idasanutlin 0.046 | alisertib -0.154 | [5] -0.045 | gefitinib -0.062 | [6] -0.004 | lapatinib 0.067 | pictilisib -0.022

SPART (UniProt Q8N0X7)
Chain of UniProt Q8N0X7 (Q8N0X7 whole entry, looked up): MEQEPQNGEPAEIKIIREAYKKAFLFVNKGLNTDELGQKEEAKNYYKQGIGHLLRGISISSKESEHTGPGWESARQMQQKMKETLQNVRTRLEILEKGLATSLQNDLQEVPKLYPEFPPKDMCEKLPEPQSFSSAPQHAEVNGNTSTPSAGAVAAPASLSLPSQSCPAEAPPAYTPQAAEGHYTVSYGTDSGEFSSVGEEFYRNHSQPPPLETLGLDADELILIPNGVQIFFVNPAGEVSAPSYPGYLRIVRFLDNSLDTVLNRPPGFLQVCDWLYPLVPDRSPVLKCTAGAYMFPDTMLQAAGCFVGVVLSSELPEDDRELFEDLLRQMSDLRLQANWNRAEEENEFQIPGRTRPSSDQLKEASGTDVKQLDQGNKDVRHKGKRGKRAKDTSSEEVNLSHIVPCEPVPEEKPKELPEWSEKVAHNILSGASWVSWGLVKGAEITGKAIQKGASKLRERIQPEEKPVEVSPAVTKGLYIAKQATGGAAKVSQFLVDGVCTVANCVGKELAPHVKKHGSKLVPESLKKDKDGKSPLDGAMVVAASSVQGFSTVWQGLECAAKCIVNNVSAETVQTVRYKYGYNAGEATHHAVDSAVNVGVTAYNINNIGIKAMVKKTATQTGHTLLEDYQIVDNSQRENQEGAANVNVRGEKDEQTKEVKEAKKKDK
inactive: saracatinib -0.03 | sotrastaurin -0.011 | alvocidib -0.063 | Tubastatin A -0.05 | [1] 0.001 | defactinib -0.109 | rucaparib -0.02 | [2] -0.032 | encorafenib 0.027 | [3] -0.014 | [4] -0.073 | filanesib 0.011 | zotarolimus 0.02 | idasanutlin 0.03 | alisertib -0.009 | [5] 0.067 | gefitinib 0.054 | [6] -0.028 | lapatinib -0.015 | pictilisib 0.05

STAT6 (UniProt P42226)
inactive: saracatinib 0.087 | sotrastaurin 0.115 | alvocidib -0.153 | Tubastatin A 0.101 | [1] 0.029 | defactinib -0.121 | rucaparib 0.076 | [2] 0.201 | encorafenib 0.189 | [3] -0.168 | [4] 0.019 | filanesib 0.091 | zotarolimus 0.055 | idasanutlin 0.102 | alisertib 0.094 | [5] 0.002 | gefitinib 0.014 | [6] 0.155 | lapatinib -0.016 | pictilisib -0.13

TIPRL (UniProt O75663)
inactive: saracatinib -0.028 | sotrastaurin -0.056 | alvocidib -0.119 | Tubastatin A 0 | [1] 0.009 | defactinib -0.049 | rucaparib 0.013 | [2] -0.001 | encorafenib 0.035 | [3] -0.014 | [4] 0.011 | filanesib -0.063 | zotarolimus -0.013 | idasanutlin -0.104 | alisertib 0.014 | [5] 0.043 | gefitinib -0.034 | [6] -0.009 | lapatinib -0.009 | pictilisib 0.034

STIM1 (UniProt Q13586)
inactive: saracatinib 0.003 | sotrastaurin 0 | alvocidib -0.075 | Tubastatin A -0.029 | [1] -0.001 | defactinib -0.048 | rucaparib 0.011 | [2] -0.047 | encorafenib 0.052 | [3] 0.032 | [4] 0.048 | filanesib -0.123 | zotarolimus 0.041 | idasanutlin 0.02 | alisertib -0.029 | [5] -0.218 | gefitinib 0 | [6] 0.037 | lapatinib -0.011 | pictilisib 0.036

TFB2M (UniProt Q9H5Q4)
Chain of UniProt Q9H5Q4 (Q9H5Q4 whole entry, looked up): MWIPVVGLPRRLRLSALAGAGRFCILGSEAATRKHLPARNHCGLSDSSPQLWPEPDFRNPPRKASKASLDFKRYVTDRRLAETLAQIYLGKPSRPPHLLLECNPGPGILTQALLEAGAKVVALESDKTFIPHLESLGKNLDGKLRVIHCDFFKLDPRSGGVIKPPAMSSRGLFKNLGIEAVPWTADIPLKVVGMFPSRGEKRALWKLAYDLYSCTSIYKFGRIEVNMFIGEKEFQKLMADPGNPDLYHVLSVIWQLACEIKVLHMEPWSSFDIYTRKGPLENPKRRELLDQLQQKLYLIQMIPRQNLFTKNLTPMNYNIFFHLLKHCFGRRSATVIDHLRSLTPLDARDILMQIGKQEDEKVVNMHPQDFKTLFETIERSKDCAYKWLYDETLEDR
inactive: saracatinib -0.029 | sotrastaurin -0.031 | alvocidib -0.082 | Tubastatin A -0.012 | [1] 0.02 | defactinib -0.06 | rucaparib -0.013 | [2] -0.054 | encorafenib -0.002 | [3] -0.001 | [4] -0.044 | filanesib -0.074 | zotarolimus -0.001 | idasanutlin -0.055 | alisertib 0.011 | [5] 0.006 | gefitinib 0.002 | [6] 0.037 | lapatinib -0.001 | pictilisib -0.021

STXBP2 isoform 3 (UniProt Q15833)
inactive: saracatinib -0.138 | sotrastaurin -0.242 | alvocidib -0.113 | Tubastatin A 0.085 | [1] -0.091 | defactinib -0.133 | rucaparib 0.157 | [2] 0.142 | encorafenib 0.176 | [3] -0.203 | [4] 0.021 | filanesib 0.001 | zotarolimus -0.043 | idasanutlin 0.043 | alisertib -0.034 | [5] 0.045 | gefitinib 0.043 | [6] -0.066 | lapatinib 0.007 | pictilisib -0.091

SPTBN4 (UniProt Q9H254)
inactive: saracatinib -0.056 | sotrastaurin 0.009 | alvocidib 0.095 | Tubastatin A -0.005 | [1] -0.284 | defactinib 0.039 | rucaparib 0.059 | [2] -0.035 | encorafenib -0.076 | [3] -0.002 | [4] -0.036 | filanesib -0.068 | zotarolimus 0.014 | idasanutlin -0.237 | alisertib -0.116 | [5] -0.202 | gefitinib -0.047 | [6] 0.158 | lapatinib 0.041 | pictilisib 0.175
